Inconclusive results are not listed. A call without a number means that no potency is given here. Unmarked numbers belong to inactive results. Activity calls are given as the source filed them. Calls come from the whole dose curve; as a rule, active = well fitted inhibition curve with a large enough effect; inconclusive = small, poorly fitted or top-dose-only effect; inactive = flat fitted curve, though single readings scatter.
Key:
[1] = qHTS profiling for inhibitors of Plasmodium falciparum proliferation (AID 504749); note: nearly all actives have a fitted effect of over 60% in size; conditions: P. falciparum in erythrocytes, SYBR Green DNA, 72 h, at 28.7 µM (top of the series)
Method in brief: (§1)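 Quantitative HTS: compounds pinned into medium, infected erythrocytes added (0.3% parasitemia, 2.5% hematocrit), 72 h culture at 37 C under 5% CO2. Saponin/Triton lysis with SYBR Green I, overnight RT, then fluorescence read.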

[2] = system: 3D7; assay: as above; conditions: P. falciparum in erythrocytes, SYBR Green DNA, 72 h; series mostly up to 28.7 µM
Method in brief: as §1

[3] = system: 7G8; assay: as above; conditions: P. falciparum in erythrocytes, SYBR Green DNA, 72 h; series mostly up to 28.7 µM
Method in brief: as §1

[4] = system: AA1029; assay: as above; conditions: P. falciparum in erythrocytes, SYBR Green DNA, 72 h; series mostly up to 28.7 µM
Method in brief: as §1

[5] = system: AS120; assay: as above; conditions: P. falciparum in erythrocytes, SYBR Green DNA, 72 h; series mostly up to 28.7 µM
Method in brief: as §1

[6] = system: ATS189; assay: as above; conditions: P. falciparum in erythrocytes, SYBR Green DNA, 72 h; series mostly up to 28.7 µM
Method in brief: as §1

[7] = system: ATS95; assay: as above; conditions: P. falciparum in erythrocytes, SYBR Green DNA, 72 h; series mostly up to 28.7 µM
Method in brief: as §1

[8] = system: C2A; assay: as above; conditions: P. falciparum in erythrocytes, SYBR Green DNA, 72 h; series mostly up to 28.7 µM
Method in brief: as §1

[9] = system: CP185; assay: as above; conditions: P. falciparum in erythrocytes, SYBR Green DNA, 72 h; series mostly up to 28.7 µM
Method in brief: as §1

[10] = system: CP191; assay: as above; conditions: P. falciparum in erythrocytes, SYBR Green DNA, 72 h; series mostly up to 28.7 µM
Method in brief: as §1

[11] = system: CP192; assay: as above; conditions: P. falciparum in erythrocytes, SYBR Green DNA, 72 h; series mostly up to 28.7 µM
Method in brief: as §1

[12] = system: CP194; assay: as above; conditions: P. falciparum in erythrocytes, SYBR Green DNA, 72 h; series mostly up to 28.7 µM
Method in brief: as §1

[13] = system: CP201; assay: as above; conditions: P. falciparum in erythrocytes, SYBR Green DNA, 72 h; series mostly up to 28.7 µM
Method in brief: as §1

[14] = system: CP203; assay: as above; conditions: P. falciparum in erythrocytes, SYBR Green DNA, 72 h; series mostly up to 28.7 µM
Method in brief: as §1

[15] = system: CP211; assay: as above; conditions: P. falciparum in erythrocytes, SYBR Green DNA, 72 h; series mostly up to 28.7 µM
Method in brief: as §1

[16] = system: CP215; assay: as above; conditions: P. falciparum in erythrocytes, SYBR Green DNA, 72 h; series mostly up to 28.7 µM
Method in brief: as §1

[17] = system: CP217; assay: as above; conditions: P. falciparum in erythrocytes, SYBR Green DNA, 72 h; series mostly up to 28.7 µM
Method in brief: as §1
Potency is the fitted concentration of half-maximal effect.

Structure (SMILES) | activity, negative = inhibition ([1]; parasite line A) [%] | activity, negative = inhibition ([1]; parasite line B) [%] | Potency [2] | Potency [3] | Potency [4] | Potency [5] | Potency [6] | Potency [7] | Potency [8] | Potency [9] | Potency [10] | Potency [11] | Potency [12] | Potency [13] | Potency [14] | Potency [15] | Potency [16] | Potency [17]
NC(=S)N/N=C/c1cccnc1 | 13.2 | 8.73 | inactive | inactive | inactive | inactive | inactive | inactive | inactive | inactive | inactive | inactive | inactive | inactive | inactive | inactive | inactive | inactive
CCN(CC)CCNC(=O)COc1ccc(OC)cc1 | 19.5 | 3.1 | inactive | inactive | inactive | inactive | inactive | inactive | inactive | inactive | inactive | inactive | inactive | inactive | inactive | inactive | inactive | inactive
CC(C)Cn1cnc2c1c(=O)n(C)c(=O)n2C | -14.6 | 1.13 | inactive | inactive | inactive | inactive | inactive | inactive | inactive | inactive | inactive | inactive | inactive | inactive | inactive | inactive | inactive | inactive
CC(C)Nc1cccnc1N1CCN(C(=O)c2cc3cc(NS(C)(=O)=O)ccc3[nH]2)CC1 | -10.7 | 24 | inactive | 12.6 µM (active) | inactive | inactive | inactive | inactive | inactive | inactive | inactive | inactive | inactive | inactive | inactive | inactive | inactive | inactive
O=C(O)C(Cc1cc(I)c(O)c(I)c1)c1ccccc1 (stereo not drawn) | -3.64 | 7.72 | inactive | inactive | inactive | inactive | inactive | inactive | inactive | inactive | inactive | inactive | inactive | inactive | inactive | inactive | inactive | inactive
OCc1ccccn1 | 7.68 | 8.75 | inactive | inactive | inactive | inactive | inactive | inactive | inactive | inactive | inactive | inactive | inactive | inactive | inactive | inactive | inactive | inactive
